Key:
Assay in all cases: DAPPL (digital affinity profiling via proximity ligation, sequencing); 10 mM Tris-HCl pH 7.5, 50 mM NaCl, 1 mM DTT, 4% glycerol, room temperature, 30 min; GST-TFs on glutathione beads, 16-mer random dsDNA library, 0.1% formaldehyde crosslink after washing; high values mean tight binding
[1] = target: T1, FLI1 (Homo sapiens, UniProt Q01543 1-452); conditions: protein: recombinant; tags: N-terminal GST; dsDNA, one strand shown
T1 sequence: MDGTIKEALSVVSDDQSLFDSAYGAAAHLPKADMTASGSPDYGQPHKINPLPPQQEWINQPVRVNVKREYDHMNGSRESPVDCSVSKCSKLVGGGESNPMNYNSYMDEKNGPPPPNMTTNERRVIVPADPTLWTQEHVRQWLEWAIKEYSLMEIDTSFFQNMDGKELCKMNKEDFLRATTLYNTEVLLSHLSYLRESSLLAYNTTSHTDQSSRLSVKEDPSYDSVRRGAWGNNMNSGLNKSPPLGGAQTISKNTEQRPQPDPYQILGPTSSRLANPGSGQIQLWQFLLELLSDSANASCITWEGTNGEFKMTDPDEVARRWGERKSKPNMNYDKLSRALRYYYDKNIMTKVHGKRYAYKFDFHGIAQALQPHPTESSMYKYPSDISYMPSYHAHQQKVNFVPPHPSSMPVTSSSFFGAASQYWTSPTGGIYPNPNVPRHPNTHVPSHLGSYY
Procedure, shortened: (§1)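 Yeast served to express human transcription factors as GST fusions, which were then captured on glutathione beads and labelled with DNA barcodes. Pooled with a tag-only sample, they were incubated with 200 nmole of a 16-mer random double-stranded DNA library for 30 min at room temperature in Tris/NaCl/DTT/glycerol buffer, washed, crosslinked with 0.1% formaldehyde, ligated by proximity, amplified by PCR and sequenced. Dividing each hexamer's read frequency for a factor by its frequency for the tag-only sample gives the binding signal.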

[2] = target: T2, ELK1 (Homo sapiens, UniProt P19419 1-428); conditions: protein: recombinant; tags: N-terminal GST; dsDNA, one strand shown
T2 sequence: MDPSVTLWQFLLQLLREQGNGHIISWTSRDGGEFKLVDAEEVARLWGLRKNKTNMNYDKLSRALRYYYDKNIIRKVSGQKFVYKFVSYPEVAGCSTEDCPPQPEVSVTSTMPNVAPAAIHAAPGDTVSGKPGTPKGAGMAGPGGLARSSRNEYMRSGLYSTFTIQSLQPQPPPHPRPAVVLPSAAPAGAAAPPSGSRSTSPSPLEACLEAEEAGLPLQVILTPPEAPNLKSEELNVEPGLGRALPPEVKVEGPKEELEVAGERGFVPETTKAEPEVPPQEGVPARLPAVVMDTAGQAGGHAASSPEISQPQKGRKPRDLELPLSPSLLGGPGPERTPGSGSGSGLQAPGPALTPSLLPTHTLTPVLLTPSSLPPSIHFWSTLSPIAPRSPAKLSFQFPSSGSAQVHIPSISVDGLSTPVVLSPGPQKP
Procedure, shortened: as §1

[3] = target: T3, GABPA (Homo sapiens, UniProt Q06546 1-454); conditions: protein: recombinant; tags: N-terminal GST; dsDNA, one strand shown
T3 sequence: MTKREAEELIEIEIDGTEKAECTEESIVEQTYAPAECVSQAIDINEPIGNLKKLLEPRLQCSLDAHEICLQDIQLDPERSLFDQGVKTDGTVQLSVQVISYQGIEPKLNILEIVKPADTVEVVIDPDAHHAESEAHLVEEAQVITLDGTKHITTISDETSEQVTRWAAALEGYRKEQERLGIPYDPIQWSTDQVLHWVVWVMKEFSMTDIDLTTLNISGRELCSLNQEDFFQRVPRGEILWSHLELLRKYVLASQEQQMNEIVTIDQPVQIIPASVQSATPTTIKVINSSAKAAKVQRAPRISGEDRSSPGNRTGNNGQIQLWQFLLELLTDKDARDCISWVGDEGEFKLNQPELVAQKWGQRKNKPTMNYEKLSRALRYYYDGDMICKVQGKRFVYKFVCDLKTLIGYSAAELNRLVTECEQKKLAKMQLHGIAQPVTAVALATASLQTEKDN
Procedure, shortened: as §1

[4] = target: T4, ERG (Homo sapiens, UniProt P11308 1-479); conditions: protein: recombinant; tags: N-terminal GST; dsDNA, one strand shown
T4 sequence: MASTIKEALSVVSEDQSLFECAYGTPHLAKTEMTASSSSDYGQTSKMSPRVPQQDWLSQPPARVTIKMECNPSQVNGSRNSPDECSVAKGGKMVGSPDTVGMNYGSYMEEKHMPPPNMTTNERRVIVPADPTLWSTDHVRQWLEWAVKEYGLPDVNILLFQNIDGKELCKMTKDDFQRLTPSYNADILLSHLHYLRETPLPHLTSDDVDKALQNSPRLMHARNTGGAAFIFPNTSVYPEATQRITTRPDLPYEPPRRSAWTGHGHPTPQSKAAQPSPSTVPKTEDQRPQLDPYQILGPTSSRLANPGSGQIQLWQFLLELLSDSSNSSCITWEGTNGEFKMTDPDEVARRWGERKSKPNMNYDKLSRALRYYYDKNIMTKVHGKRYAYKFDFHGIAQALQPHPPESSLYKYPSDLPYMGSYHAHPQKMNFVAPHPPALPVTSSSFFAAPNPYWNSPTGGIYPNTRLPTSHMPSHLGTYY
Procedure, shortened: as §1

[5] = target: ELF1 (Homo sapiens, UniProt P32519 1-619); conditions: protein: recombinant; tags: N-terminal GST; dsDNA, one strand shown
Sequence of ELF1 (P32519 whole entry): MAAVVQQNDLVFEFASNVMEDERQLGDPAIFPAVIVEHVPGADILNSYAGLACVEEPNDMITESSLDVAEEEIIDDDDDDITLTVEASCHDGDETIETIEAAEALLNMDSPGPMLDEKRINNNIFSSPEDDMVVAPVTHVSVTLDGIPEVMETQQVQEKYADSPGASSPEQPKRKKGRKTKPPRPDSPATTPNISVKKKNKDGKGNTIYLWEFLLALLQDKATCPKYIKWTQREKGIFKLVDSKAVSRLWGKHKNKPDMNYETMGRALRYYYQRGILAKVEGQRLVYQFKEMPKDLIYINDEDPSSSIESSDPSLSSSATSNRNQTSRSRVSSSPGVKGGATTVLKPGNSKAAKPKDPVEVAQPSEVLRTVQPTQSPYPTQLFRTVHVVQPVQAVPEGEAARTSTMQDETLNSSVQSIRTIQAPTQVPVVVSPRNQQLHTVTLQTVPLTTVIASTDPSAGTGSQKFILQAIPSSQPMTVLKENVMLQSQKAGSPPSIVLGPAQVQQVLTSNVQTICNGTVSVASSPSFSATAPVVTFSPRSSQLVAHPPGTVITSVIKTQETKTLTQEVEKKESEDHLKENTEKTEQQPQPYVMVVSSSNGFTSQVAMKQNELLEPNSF
Procedure, shortened: as §1

[6] = target: SPI1 (Homo sapiens, UniProt P17947 1-270); conditions: protein: recombinant; tags: N-terminal GST; dsDNA, one strand shown
Procedure, shortened: as §1

[7] = target: SPIB (Homo sapiens, UniProt Q01892 1-262); conditions: protein: recombinant; tags: N-terminal GST; dsDNA, one strand shown
Sequence of SPIB (Q01892 whole entry): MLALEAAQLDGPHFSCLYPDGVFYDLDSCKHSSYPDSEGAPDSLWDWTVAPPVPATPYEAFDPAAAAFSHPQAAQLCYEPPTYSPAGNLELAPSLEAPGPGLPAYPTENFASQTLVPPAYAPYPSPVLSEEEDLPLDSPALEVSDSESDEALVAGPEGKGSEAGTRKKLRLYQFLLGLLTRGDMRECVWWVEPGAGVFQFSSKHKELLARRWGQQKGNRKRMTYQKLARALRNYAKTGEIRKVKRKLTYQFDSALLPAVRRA
Procedure, shortened: as §1

[8] = target: T5, ELK3 (Homo sapiens, UniProt P41970 1-407); conditions: protein: recombinant; tags: N-terminal GST; dsDNA, one strand shown
T5 sequence: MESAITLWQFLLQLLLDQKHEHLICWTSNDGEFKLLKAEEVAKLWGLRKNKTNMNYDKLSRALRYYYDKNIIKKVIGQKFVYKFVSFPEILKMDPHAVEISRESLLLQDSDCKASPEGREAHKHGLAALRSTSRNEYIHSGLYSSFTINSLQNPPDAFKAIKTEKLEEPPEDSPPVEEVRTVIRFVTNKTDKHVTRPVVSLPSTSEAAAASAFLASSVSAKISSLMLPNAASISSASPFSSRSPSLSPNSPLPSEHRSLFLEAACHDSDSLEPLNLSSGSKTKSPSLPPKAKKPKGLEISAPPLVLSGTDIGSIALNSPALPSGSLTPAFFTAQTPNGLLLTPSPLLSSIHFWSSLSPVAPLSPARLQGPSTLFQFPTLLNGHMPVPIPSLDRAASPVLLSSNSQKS
Procedure, shortened: as §1

[9] = target: T6, FEV (Homo sapiens, UniProt Q99581 1-238); conditions: protein: recombinant; tags: N-terminal GST; dsDNA, one strand shown
T6 sequence: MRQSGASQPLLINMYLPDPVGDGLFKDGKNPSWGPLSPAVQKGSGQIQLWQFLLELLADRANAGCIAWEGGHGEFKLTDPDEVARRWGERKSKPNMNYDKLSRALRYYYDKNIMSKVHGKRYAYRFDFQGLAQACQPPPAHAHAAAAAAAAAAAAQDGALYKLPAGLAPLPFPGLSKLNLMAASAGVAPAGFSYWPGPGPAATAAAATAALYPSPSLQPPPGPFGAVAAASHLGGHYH
Procedure, shortened: as §1

[10] = target: ETV5 (Homo sapiens, UniProt P41161 1-510); conditions: protein: recombinant; tags: N-terminal GST; dsDNA, one strand shown
Sequence of ETV5 (P41161 whole entry): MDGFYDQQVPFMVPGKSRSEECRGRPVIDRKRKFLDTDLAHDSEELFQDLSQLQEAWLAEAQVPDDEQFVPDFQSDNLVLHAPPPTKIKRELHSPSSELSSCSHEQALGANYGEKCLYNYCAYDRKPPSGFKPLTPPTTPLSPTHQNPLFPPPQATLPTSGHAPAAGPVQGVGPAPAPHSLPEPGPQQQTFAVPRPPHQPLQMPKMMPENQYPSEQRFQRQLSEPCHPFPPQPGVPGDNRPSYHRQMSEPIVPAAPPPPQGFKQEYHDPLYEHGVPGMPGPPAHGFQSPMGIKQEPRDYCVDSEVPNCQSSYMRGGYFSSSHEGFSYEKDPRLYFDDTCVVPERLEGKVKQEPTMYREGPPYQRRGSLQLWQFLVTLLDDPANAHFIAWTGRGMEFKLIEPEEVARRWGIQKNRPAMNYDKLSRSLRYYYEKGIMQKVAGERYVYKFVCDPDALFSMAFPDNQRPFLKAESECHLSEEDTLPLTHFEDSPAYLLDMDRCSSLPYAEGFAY
Procedure, shortened: as §1

[11] = target: HSF1 (Homo sapiens, UniProt Q00613 1-529); conditions: protein: recombinant; tags: N-terminal GST; chain copies: 3; dsDNA, one strand shown
Sequence of HSF1 (Q00613 whole entry): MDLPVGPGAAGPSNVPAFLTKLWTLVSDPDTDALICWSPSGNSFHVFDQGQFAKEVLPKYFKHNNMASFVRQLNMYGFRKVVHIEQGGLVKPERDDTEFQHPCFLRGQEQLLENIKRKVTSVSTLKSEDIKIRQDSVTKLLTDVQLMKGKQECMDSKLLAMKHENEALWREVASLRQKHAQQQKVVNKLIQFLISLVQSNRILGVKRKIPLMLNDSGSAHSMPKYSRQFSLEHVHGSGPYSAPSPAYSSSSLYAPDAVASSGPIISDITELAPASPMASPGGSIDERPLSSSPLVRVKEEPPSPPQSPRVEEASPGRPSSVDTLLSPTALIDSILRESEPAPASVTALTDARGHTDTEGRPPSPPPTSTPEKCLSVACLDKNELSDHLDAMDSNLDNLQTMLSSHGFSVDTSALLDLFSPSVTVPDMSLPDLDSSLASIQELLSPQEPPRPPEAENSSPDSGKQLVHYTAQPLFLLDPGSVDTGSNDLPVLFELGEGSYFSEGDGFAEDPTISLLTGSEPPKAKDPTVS
Procedure, shortened: as §1

[12] = target: T7, SPIC (Homo sapiens, UniProt Q8N5J4 1-248); conditions: protein: recombinant; tags: N-terminal GST; dsDNA, one strand shown
T7 sequence: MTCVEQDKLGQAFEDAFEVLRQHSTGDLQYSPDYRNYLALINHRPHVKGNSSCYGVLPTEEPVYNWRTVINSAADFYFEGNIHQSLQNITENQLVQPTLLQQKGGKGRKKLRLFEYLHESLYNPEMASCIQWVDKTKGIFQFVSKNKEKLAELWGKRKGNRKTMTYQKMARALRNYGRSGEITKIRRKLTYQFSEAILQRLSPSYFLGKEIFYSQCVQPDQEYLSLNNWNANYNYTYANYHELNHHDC
Procedure, shortened: as §1

[13] = target: ELF4 (Homo sapiens, UniProt Q99607 1-663); conditions: protein: recombinant; tags: N-terminal GST; dsDNA, one strand shown
Sequence of ELF4 (Q99607 whole entry): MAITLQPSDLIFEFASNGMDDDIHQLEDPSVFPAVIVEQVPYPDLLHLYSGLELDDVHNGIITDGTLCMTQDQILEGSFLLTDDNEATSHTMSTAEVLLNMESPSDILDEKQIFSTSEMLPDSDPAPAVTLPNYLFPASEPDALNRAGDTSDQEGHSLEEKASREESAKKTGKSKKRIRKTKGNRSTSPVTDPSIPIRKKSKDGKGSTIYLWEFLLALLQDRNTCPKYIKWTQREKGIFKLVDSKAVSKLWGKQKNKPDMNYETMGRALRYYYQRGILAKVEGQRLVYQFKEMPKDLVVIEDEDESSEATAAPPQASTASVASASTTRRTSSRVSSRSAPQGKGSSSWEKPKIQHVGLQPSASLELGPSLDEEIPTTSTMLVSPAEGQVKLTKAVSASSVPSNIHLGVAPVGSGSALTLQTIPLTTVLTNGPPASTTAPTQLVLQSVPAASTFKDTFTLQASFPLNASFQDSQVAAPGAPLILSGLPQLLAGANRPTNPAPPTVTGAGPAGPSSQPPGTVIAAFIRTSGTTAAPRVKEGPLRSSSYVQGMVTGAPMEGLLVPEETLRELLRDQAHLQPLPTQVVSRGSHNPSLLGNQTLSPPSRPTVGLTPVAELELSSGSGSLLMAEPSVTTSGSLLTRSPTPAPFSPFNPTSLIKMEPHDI
Procedure, shortened: as §1

[14] = target: T8, ELK4 (Homo sapiens, UniProt P28324-2 1-405); conditions: protein: recombinant; tags: N-terminal GST; dsDNA, one strand shown
T8 sequence: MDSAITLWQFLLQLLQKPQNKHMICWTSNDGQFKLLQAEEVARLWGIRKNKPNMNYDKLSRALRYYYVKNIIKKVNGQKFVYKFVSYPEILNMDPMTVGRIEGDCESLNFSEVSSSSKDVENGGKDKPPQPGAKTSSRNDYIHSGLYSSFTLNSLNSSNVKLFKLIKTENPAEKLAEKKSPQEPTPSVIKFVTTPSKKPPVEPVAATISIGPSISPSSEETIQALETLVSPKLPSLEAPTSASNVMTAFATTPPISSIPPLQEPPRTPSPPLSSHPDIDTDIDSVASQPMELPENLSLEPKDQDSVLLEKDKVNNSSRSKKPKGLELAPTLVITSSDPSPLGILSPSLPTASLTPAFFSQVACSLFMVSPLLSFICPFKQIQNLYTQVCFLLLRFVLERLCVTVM
Procedure, shortened: as §1

[15] = target: T9, ELF3 (Homo sapiens, UniProt P78545 1-371); conditions: protein: recombinant; tags: N-terminal GST; dsDNA, one strand shown
T9 sequence: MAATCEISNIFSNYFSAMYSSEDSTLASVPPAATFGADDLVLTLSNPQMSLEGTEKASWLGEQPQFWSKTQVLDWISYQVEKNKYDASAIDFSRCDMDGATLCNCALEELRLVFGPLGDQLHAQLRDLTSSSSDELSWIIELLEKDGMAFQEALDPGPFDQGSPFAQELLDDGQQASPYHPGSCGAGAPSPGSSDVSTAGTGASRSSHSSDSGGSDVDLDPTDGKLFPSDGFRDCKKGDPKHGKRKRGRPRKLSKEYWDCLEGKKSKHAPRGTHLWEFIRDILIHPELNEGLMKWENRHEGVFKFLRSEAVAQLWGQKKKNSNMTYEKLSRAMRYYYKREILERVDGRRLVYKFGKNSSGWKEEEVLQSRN
Procedure, shortened: as §1

[16] = target: T10, EHF (Homo sapiens, UniProt Q9NZC4 1-300); conditions: protein: recombinant; tags: N-terminal GST; dsDNA, one strand shown
T10 sequence: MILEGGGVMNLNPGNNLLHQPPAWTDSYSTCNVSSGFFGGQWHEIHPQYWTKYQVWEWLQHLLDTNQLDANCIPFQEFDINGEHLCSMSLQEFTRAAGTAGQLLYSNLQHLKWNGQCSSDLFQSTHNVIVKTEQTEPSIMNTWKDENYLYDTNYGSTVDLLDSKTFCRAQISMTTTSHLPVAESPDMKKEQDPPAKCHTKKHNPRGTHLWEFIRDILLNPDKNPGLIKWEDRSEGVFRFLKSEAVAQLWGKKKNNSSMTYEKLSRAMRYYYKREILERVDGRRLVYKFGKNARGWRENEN
Procedure, shortened: as §1

[17] = target: CRX (Homo sapiens, UniProt O43186 1-299); conditions: protein: recombinant; tags: N-terminal GST; dsDNA, one strand shown
Sequence of CRX (O43186 whole entry): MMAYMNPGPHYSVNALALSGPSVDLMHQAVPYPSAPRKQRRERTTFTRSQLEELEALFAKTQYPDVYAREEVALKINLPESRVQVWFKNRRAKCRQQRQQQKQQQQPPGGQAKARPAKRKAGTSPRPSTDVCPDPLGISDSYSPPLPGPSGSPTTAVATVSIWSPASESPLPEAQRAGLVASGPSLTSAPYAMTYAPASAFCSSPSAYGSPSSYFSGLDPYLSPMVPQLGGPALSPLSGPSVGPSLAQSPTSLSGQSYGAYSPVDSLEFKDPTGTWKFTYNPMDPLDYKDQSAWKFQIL
Procedure, shortened: as §1

[18] = target: ETV1 (Homo sapiens, UniProt P50549 1-477); conditions: protein: recombinant; tags: N-terminal GST; dsDNA, one strand shown
Sequence of ETV1 (P50549 whole entry): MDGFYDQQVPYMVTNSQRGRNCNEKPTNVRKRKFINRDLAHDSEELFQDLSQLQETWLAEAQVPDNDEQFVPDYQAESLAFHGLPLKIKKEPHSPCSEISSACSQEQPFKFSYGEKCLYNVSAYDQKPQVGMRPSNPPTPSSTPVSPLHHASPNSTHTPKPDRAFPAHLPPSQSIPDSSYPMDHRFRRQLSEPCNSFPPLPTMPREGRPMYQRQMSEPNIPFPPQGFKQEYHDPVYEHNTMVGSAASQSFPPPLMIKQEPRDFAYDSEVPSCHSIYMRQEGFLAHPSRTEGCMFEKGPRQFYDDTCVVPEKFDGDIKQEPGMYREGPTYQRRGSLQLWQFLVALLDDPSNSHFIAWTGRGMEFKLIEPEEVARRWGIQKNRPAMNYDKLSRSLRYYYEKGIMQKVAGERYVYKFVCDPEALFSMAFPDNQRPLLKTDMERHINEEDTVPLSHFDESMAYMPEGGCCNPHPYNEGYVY
Procedure, shortened: as §1

Row | Sequence | binding signal [1] | binding signal [2] | binding signal [3] | binding signal [4] | binding signal [5] | binding signal [6] | binding signal [7] | binding signal [8] | binding signal [9] | binding signal [10] | binding signal [11] | binding signal [12] | binding signal [13] | binding signal [14] | binding signal [15] | binding signal [16] | binding signal [17] | binding signal [18]
1 | AACCCA | 1.05 fold enrichment (6-mer frequency, TF over GST control) | 1.03 fold enrichment (6-mer frequency, TF over GST control) | 1.02 fold enrichment (6-mer frequency, TF over GST control) | 1.06 fold enrichment (6-mer frequency, TF over GST control) | 1.06 fold enrichment (6-mer frequency, TF over GST control) | 1 fold enrichment (6-mer frequency, TF over GST control) | 1 fold enrichment (6-mer frequency, TF over GST control) | 1.1 fold enrichment (6-mer frequency, TF over GST control) | 1.03 fold enrichment (6-mer frequency, TF over GST control) | 1.05 fold enrichment (6-mer frequency, TF over GST control) | 1 fold enrichment (6-mer frequency, TF over GST control) | 1.1 fold enrichment (6-mer frequency, TF over GST control) | 1.1 fold enrichment (6-mer frequency, TF over GST control) | 1.08 fold enrichment (6-mer frequency, TF over GST control) | 1.04 fold enrichment (6-mer frequency, TF over GST control) |  |  | 
2 | ATCAGC | 1.03 fold enrichment (6-mer frequency, TF over GST control) | 1.08 fold enrichment (6-mer frequency, TF over GST control) |  |  | 1.01 fold enrichment (6-mer frequency, TF over GST control) |  | 1.02 fold enrichment (6-mer frequency, TF over GST control) | 1.03 fold enrichment (6-mer frequency, TF over GST control) |  | 1.01 fold enrichment (6-mer frequency, TF over GST control) | 1.01 fold enrichment (6-mer frequency, TF over GST control) | 1 fold enrichment (6-mer frequency, TF over GST control) | 1.02 fold enrichment (6-mer frequency, TF over GST control) | 1.14 fold enrichment (6-mer frequency, TF over GST control) | 1.13 fold enrichment (6-mer frequency, TF over GST control) | 1.02 fold enrichment (6-mer frequency, TF over GST control) | 1.31 fold enrichment (6-mer frequency, TF over GST control) | 1.01 fold enrichment (6-mer frequency, TF over GST control)

Reference: PMC7862700, “An all-to-all approach to the identification of sequence-specific readers for epigenetic DNA modifications on cytosine”
